Test results: publication PMC5540273 (PLoS ONE, 2017)
Where two headings read alike, the source gives them in different places.

Legend:
Conditions in all cases: n = 1
[1] = test system: QSK
[2] = test system: RAF1
[3] = test system: RET
[4] = test system: RIOK1
[5] = test system: RIOK2
[6] = test system: RIOK3
[7] = test system: RIPK1
[8] = test system: RIPK2
[9] = test system: RIPK4
[10] = test system: RIPK5
[11] = concentration: 1 μM, replicates: in singlicate
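Also: KINOMEscan kinase panel screen.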

Compound | %Inh [1, 11] [%] | %Inh [2, 11] [%] | %Inh [3, 11] [%] | %Inh [4, 11] [%] | %Inh [5, 11] [%] | %Inh [6, 11] [%] | %Inh [7, 11] [%] | %Inh [8, 11] [%] | %Inh [9, 11] [%] | %Inh [10, 11] [%] | %Inh ([1]; 1 µM) [%] | %Inh ([2]; 1 µM) [%] | %Inh ([3]; 1 µM) [%] | %Inh ([4]; 1 µM) [%] | %Inh ([5]; 1 µM) [%] | %Inh ([6]; 1 µM) [%] | %Inh ([7]; 1 µM) [%] | %Inh ([8]; 1 µM) [%] | %Inh ([9]; 1 µM) [%] | %Inh ([10]; 1 µM) [%]
Cc1cc(NCC(c2ccccc2)c2ccccc2)nc(NCc2ccc(C(F)(F)F)cc2)n1 [GW497681] | 0 | 18 | 0 | 22 | 0 | 9 | 0 | 9 | 0 | 0 |  |  |  |  |  |  |  |  |  | 
Cc1cccc(-c2nc(-c3ccc(S(C)(=O)=O)cc3)sc2-c2ccnc(NCCc3ccccc3)c2)c1 | 0 | 93.4 | 30 | 17 | 15 | 18 | 3 | 6 | 0 | 0 |  |  |  |  |  |  |  |  |  | 
COc1ccc(CNC(=O)NC2CCN(c3ccnc(Nc4cc(OC)c(OC)c(OC)c4)n3)C2)cc1 (centres unmarked) [GSK1379748] | 0 | 0 | 0 | 35 | 0 | 32 | 17 | 16 | 28 | 48 |  |  |  |  |  |  |  |  |  | 
Cn1ccc2ncnc(Oc3cccc(C(=O)Nc4ccccc4)c3)c21 | 0 | 5 | 14 | 38 | 0 | 23 | 0 | 15 | 18 | 0 |  |  |  |  |  |  |  |  |  | 
Cc1ccc(NC(=O)Nc2cccc(C(F)(F)F)c2)cc1 [GSK955403] |  |  |  |  |  |  |  |  |  |  | 0 | 8 | 0 | 17 | 0 | 0 | 7 | 8 | 0 | 0
O=C(Nc1n[nH]c2cc(-c3cccc(F)c3F)ccc12)C1CC1 [SB-733894] | 26 | 12 | 0 | 47 | 0 | 52 | 72 | 0 | 18 | 31 |  |  |  |  |  |  |  |  |  | 
Cc1nnc(-c2ccc3occ(-c4ccc(S(C)=O)cc4)c3c2)[nH]1 (centres unmarked) | 3 | 4 | 31 | 13 | 31 | 0 | 100 | 13 | 0 | 0 |  |  |  |  |  |  |  |  |  | 
Cc1ccc(C(=O)Nc2ccc(Nc3ccnc4cc(-c5ccccn5)ccc34)cc2O)cc1.Cl [GW440146] | 0 | 8 | 26 | 14 | 3 | 81 | 0 | 52 | 3 | 0 |  |  |  |  |  |  |  |  |  | 
